Compound activity as filed in PubChem BioAssay.
Only some compounds are listed: those with a hit (about 19% of all), similar ones and a draw of the others.
Pf growth 96h = inhibits malaria parasite growth, 96 h. P. falciparum luciferase reporter growth, 96 h. Potency, µM (titrated, usually from 28.7 µM), for inactives: at the top dose activity change, negative = inhibition, hits mostly inhibitors. 6.9% of 320,000 active. AID 504834; also: potency is read from the fitted curve at half-maximal effect; % is scaled to controls: 0 for no effect and ±100 for the full control effect
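Compounds incubated with erythrocytes infected by luciferase-expressing P. falciparum (2% hematocrit, 0.05% parasitemia final) for 96 hours, 37 C in 5% CO2. Growth inhibition scored as decreased luciferase luminescence.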
Lassa entry inh = Lassa virus entry inhibition; Lassa virus pseudotype entry inhibition, cell reporter; Potency, µM (doses to about 37.9 µM), for inactives: at the highest dose activity change, negative = inhibition, usual class: inhibitors; 1.2% of 300,000 active; AID 540256; calls by dose curve; tested in HEK293 cells; also: potency is read from the fitted curve at half-maximal effect; % is scaled to controls: 0 for no effect and ±100 for the full control effect; nearly all actives have a fitted effect of over 50% in size
Cycloheximide cs = counter-screen for Shiga toxin inhibitors: cycloheximide protein synthesis inhibition; cell reporter, cycloheximide protein synthesis inhibition counterscreen; max response, %; 12% of 300,000 active; in the data active = max response mostly above about 13%, no sharp cut-off; inactive = mostly below about 14%; also: read at 38.3 µM for the half of the compounds with a filed dose; 0% is about no effect
Shiga toxin inh = Shiga toxin inhibition; Vero cells, Shiga toxin protein synthesis inhibition reporter; 9.2% of 290,000 active; inhibition, % at 38.7 µM; in the data active = inhibition mostly above about 28%, no sharp cut-off; inactive = mostly below about 43%; also: 0% is about no effect
Pf growth 48h = P. falciparum growth inhibition at 48 hours (one generation); AID 504832; 5.9% of 310,000 active; P. falciparum luciferase growth in erythrocytes, 48 h; Potency, µM (highest dose often 28.7 µM), inactives show at the top dose activity change, negative = inhibition, actives largely listed as inhibitors; also: potency is read from the fitted curve at half-maximal effect; % is scaled to controls: 0 for no effect and ±100 for the full control effect
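In quantitative HTS format, infected erythrocytes bearing luciferase-reporter parasites were treated for a single generation at 37 C. Luminescence after adding detection reagent served as the growth measure.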
MARV entry inh = Marburg virus entry inhibition; Marburg virus pseudotyped entry inhibition, cell reporter; Potency, µM (highest dose often 37.8 µM), for the others: top-dose activity change, negative = inhibition, usual class: inhibitors; 1.8% of 300,000 active; AID 540276; calls by dose curve; tested in HEK293 cells; also: potency is read from the fitted curve at half-maximal effect; % is scaled to controls: 0 for no effect and ±100 for the full control effect
* = called active by the depositor; ? = inconclusive; / = not tested or not shown; ! = repeats disagree; [ ] = another dose, or the depositor's remark. Unless noted, calls follow the shape of the dose curve; as a rule, active = well fitted inhibition curve with a large enough effect; inconclusive = small, poorly fitted or top-dose-only effect, or another doubt; inactive = no such curve, though single readings can be large or run the other way.

SMILES	Pf growth 96h	Lassa entry inh	Cycloheximide cs	Shiga toxin inh	Pf growth 48h	MARV entry inh
O=C(Nc1ccc2c(c1)OCCO2)c1ccc(Cl)c(S(=O)(=O)N2CCOCC2)c1	4%[5.75 µM]	37%[14.3 µM]	42*	66*	2.6µM*	-4%
CC(C)NC(=O)Nc1ccc(Br)cc1Cl	?	?	1	33	25%	7%[46.1 µM]
O=C(CSc1nncn1-c1ccccc1)Nc1ccccc1	?	25%	-3	-4	37%	4%
Cc1ccc(-c2csc(N(CCO)CCCn3c(C(F)(F)F)nc4ccccc43)n2)cc1	6.6µM*	/	13	14	?	/
CCCC[n+]1ccn(C2=C([O-])c3ccccc3C(=O)/C2=N\S(=O)(=O)c2ccccc2)c1	8.3µM*	?	-2	-4	1.9µM*	?
O=C1c2ccccc2C(=O)N1CC(O)COc1ccc(Cl)cc1 (stereo unspecified)	41%	7%[46.1 µM]	18*	31	3%	?
Cc1c(C)c2ccc(OCC(=O)Nc3nccs3)cc2oc1=O	236%	/	45*	78*	221%	/
CN(C)S(=O)(=O)c1cccc(C(=O)OCC(=O)Nc2sccc2C#N)c1	/	1%	56*	75*	24%	-4%
CCc1nc(SCC(=O)c2ccccc2)c2ccccc2n1	?	1%[46.1 µM]	-6	-11	?	15%[46.1 µM]
Brc1ccc2nc(-c3ccccc3)c(Nc3ccc4c(c3)OCO4)n2c1	/	?	/	/	/	-17%[46.1 µM]
Cc1ccc(C(=O)N2CCN(c3cc(=O)[nH]nc3-c3ccccc3)CC2)cc1	12µM*	-23%	1	13	?	-1%
O=C(CSc1nnc(-c2ccc(F)cc2)o1)NC1CCCCC1	23%	/	-2	-3	-1%	/
O=C1CS(=O)(=O)N(Cc2cccc(F)c2)c2ccc(Br)cc21	1%	/	/	/	-20%	/
O=c1[nH]c(C2CCN(S(=O)(=O)c3ccc(S(=O)(=O)NC4CC4)cc3)CC2)nc2c1nnn2Cc1ccc(F)cc1	?	10%	-6	-3	?	?
Cc1ccc(-c2cc3nc(-c4ccccc4)cc(N4CCOCC4)n3n2)cc1	4%	4%	23*	12	?	?
CC1(C)C2(C#N)C(=O)NC(=O)C12C#N (stereo unspecified)	/	2%[46.1 µM]	/	/	/	-1%[46.1 µM]
COc1cc(O)c(C(=O)O)c(CCc2ccccc2)c1	/	/	/	/	/	0%
CC(C)(C)OC(=O)[C@H](Cc1ccccc1)NC(=O)c1nc[nH]c1C(=O)N[C@@H](Cc1ccccc1)C(=O)OC(C)(C)C	?	/	-5	-8	12µM*	/
Cc1sc2ncnc(N(C)Cc3cccs3)c2c1C	11%	-14%	2	-10	/	1%
CC(C)=NNc1nc(-c2ccccc2)c(C)s1	29%	-2%[46.1 µM]	36*	104*	?	22%[46.1 µM]
CCCCc1nc2cc(C(=O)N3CCC(O)CC3)ccc2o1	-26%	/	38*	47*	153%	/
CCc1cc2c(=O)c(-c3nc4ccccc4n3C)coc2c(CN2CCCCC2C)c1O (stereo unspecified)	?	/	-1	-9	?	/
CCOc1ccccc1NC(=O)c1ccc(NC(=O)c2ccco2)cc1	-22%	-3%	13*	51	2.9µM*	?
C#CCOCCOCCOCCNc1nc(N2CCN(C(=O)Cn3cc(CCCN=C(N)N)nn3)CC2)nc(N2CCN(C(=O)[C@H]([C@@H](C)CC)n3cc(CCCN=C(N)N)nn3)CC2)n1	0.037µM*	6%	-5	-14	1.2µM*	3%
CC1CCCN(C(=O)COC(=O)c2n[nH]c3ccccc23)C1 (stereo unspecified)	/	10%	23	84	145%	?
SMILES	Pf growth 96h	Lassa entry inh	Cycloheximide cs	Shiga toxin inh	Pf growth 48h	MARV entry inh
COc1ccc(C(=O)NNC2=Nc3cccc4cccc2c34)cc1	-2%	/	1	-17	?	-5%[46.1 µM]
CCOc1ccccc1NC(=O)C(c1ccccc1)N1CCN(C(=O)c2ccco2)CC1 (stereo unspecified)	?	/	/	/	9.3µM*	/
CCN1CCc2c(sc(NC(=O)CSc3ccccc3)c2-c2nc3ccccc3s2)C1	/	-27%[46.1 µM]	-13	-26	/	/
N#C/C(=N\Nc1cccc(Cl)c1)C(=O)c1ccccc1	163%	?	13	23	10%	?
CC(=O)c1ccc(NC(=O)C2C3C=CC(O3)C2C(=O)O)cc1 (stereo unspecified)	0%	23%[46.1 µM]	13	6	-6%	12%[46.1 µM]
O=c1[nH]c(C2CCN(S(=O)(=O)Cc3ccccc3)CC2)nc2c1nnn2Cc1cccc(Cl)c1	44%	-8%[46.1 µM]	-2	-9	?	-13%[46.1 µM]
O=C(NC1CC2CCCC(C1)N2C(=O)Nc1ccccc1)c1ccccc1 (stereo unspecified)	?	-9%[46.1 µM]	-3	-4	?	-10%[46.1 µM]
Cc1cc(/C=C2/NC(=O)N(Cc3ccccc3F)C2=O)c(C)n1C	10µM*	?	-7	-5	10µM*	?
C/C(=N/NC(=O)c1ccc2c(c1)OCO2)c1cccc([N+](=O)[O-])c1	?	17%[46.1 µM]	31*	37*	73%	?
O=C(NC1CCCCC1)c1cc(-c2ccc(Cl)cc2)on1	16%	9%	-2	-4	77%	9%[46.1 µM]
Cc1cc(NC(=O)CSc2nc(-c3ccccc3F)nc3c2c(=O)n(C)c(=O)n3C)no1	/	1%[46.1 µM]	/	/	/	/
Cc1ccc2nc3c(cc(C(=O)NCC4CCCO4)c(=N)n3C3CCCC3)c(=O)n2c1 (stereo unspecified)	0%	-8%[46.1 µM]	4	-10	-26%	?
Cc1ccccc1-c1nnc(NC(=O)c2cc3ccccc3oc2=O)s1	-19%	0%	-3	-15	2%	-7%
O=C(NCCc1ccccc1)C(=O)NCc1ccncc1	-11%	5%	-2	15	6%	7%
COc1ccc(C(=O)Cc2ccc(OC)c(OC)c2)cc1	70%	34%	56*	53*	/	3%
CC(C)C(NS(=O)(=O)/C=C/c1ccccc1)C(=O)NCc1ccc(F)cc1 (stereo unspecified)	?	3%[46.1 µM]	-3	1	?	?
CCc1ccc(NC(=O)c2cc(C(C)C)on2)cc1	-5%	?	36*	65*	222%	?
CCN1/C(=C/c2ccc3cc(C)ccc3[n+]2CC)Sc2ccccc21	13%	5.2µM*	-4	-18	0.59µM*	1µM*
Cc1ccc(C)c(Cn2nnc3c(=O)[nH]c(C4CCN(S(=O)(=O)c5ccc(S(=O)(=O)NC6CC6)cc5)CC4)nc32)c1	-1%	?	-1	29	2.6µM*	?
CSc1nn2c(C)c(C)c(C)nc2c1C#N	35%	3%	6	15	?	18%[46.1 µM]
